The campaign covered roughly 3,200 compounds. About 2,900 (91%) were called active.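 How the source made its calls: active means EC50 no more than a set limit of log units above the highest dose; inactive means the rest.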 So high a share suggests a set chosen from earlier hits. The list shows a part of the results. Potency and affinity values are given separately.
assay: SKKanGAS survival reduction under kanamycin, dose response, streptokinase promoter inhibitor project, SKKanGAS strain, luminescence, dose confirmation (AID 1902);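 further: lower survival reflects blocked streptokinase promoter driving kanamycin resistance gene; 0% = DMSO median and -100% = tetracycline positive control median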; details: S. pyogenes SKKanGAS, BacTiterGlo, 6 h; at 15 µM (top of the series)

Compound	activity change, negative = inhibition
N#C/C(=C\c1ccc(/C=C(/C#N)c2nn(CCO)c(N)c2C#N)cc1)c1nn(CCO)c(N)c1C#N	-60.6% (active)

Source: PubChem BioAssay AID1902 (Broad Institute, 2009)
